Assay in all cases: DAPPL (digital affinity profiling via proximity ligation, sequencing); 10 mM Tris-HCl pH 7.5, 50 mM NaCl, 1 mM DTT, 4% glycerol, room temperature, 30 min; GST-TFs on glutathione beads, 16-mer random dsDNA library, 0.1% formaldehyde crosslink after washing; high values mean tight binding
What all share (details): protein: recombinant; tags: N-terminal GST; dsDNA, one strand shown

One test concerns the target T1, FLI1 (Homo sapiens, UniProt Q01543 1-452).
T1 sequence: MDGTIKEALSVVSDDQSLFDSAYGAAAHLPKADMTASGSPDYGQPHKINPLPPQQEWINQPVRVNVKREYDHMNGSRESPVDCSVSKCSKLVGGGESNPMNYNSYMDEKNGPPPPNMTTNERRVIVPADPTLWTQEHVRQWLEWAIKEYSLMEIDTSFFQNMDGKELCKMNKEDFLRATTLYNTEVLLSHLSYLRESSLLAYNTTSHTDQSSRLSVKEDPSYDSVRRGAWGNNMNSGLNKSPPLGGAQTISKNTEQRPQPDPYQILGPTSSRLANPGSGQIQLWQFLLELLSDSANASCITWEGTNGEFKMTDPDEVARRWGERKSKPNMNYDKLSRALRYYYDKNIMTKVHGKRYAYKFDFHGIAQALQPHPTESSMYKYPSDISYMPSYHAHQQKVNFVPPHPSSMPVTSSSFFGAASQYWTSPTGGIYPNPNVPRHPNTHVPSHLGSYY
The procedure, abridged:
(§1)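 Human transcription factors carrying a GST fusion were produced in yeast, bound to glutathione beads, tagged with DNA barcodes and pooled together with a tag-only sample. Each pool was held with 200 nmole of a random double-stranded 16-mer DNA library in Tris/NaCl/DTT/glycerol buffer for 30 min at room temperature, then washed, crosslinked in 0.1% formaldehyde, proximity-ligated with BsaI/T4 ligase (1 h, 37 °C), PCR-amplified and sequenced on an Illumina NextSeq500. Binding signal is the read frequency of each hexamer for a given factor divided by its frequency in the tag-only sample.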

The next test concerns the target T2, ELK1 (Homo sapiens, UniProt P19419 1-428).
T2 sequence: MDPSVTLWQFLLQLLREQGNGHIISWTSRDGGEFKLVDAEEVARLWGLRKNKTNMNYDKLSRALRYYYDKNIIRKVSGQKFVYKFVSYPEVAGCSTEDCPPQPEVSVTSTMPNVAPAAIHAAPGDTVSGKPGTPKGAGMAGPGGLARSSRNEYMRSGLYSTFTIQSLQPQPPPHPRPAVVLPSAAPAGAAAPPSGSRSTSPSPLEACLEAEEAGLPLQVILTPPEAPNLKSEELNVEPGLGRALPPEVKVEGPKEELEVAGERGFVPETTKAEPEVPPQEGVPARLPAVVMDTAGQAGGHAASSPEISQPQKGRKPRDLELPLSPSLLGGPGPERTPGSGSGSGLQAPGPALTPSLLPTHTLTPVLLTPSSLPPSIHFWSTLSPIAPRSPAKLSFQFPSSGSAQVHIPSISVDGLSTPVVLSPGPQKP
The essentials: as §1

The target in a further test is T3, GABPA (Homo sapiens, UniProt Q06546 1-454).
T3 sequence: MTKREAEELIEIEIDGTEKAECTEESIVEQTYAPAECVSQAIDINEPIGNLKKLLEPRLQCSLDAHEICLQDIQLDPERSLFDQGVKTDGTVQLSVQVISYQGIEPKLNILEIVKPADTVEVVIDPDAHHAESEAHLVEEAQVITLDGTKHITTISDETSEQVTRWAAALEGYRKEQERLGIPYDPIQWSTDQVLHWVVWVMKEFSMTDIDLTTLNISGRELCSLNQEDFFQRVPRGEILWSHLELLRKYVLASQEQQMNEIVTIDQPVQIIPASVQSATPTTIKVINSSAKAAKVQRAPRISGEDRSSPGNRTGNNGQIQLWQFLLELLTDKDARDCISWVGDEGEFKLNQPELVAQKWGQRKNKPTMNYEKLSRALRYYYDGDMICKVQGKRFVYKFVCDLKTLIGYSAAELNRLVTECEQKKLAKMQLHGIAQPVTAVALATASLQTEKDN
The essentials:
as §1

A further test deals with T4, ERG (Homo sapiens, UniProt P11308 1-479).
T4 sequence: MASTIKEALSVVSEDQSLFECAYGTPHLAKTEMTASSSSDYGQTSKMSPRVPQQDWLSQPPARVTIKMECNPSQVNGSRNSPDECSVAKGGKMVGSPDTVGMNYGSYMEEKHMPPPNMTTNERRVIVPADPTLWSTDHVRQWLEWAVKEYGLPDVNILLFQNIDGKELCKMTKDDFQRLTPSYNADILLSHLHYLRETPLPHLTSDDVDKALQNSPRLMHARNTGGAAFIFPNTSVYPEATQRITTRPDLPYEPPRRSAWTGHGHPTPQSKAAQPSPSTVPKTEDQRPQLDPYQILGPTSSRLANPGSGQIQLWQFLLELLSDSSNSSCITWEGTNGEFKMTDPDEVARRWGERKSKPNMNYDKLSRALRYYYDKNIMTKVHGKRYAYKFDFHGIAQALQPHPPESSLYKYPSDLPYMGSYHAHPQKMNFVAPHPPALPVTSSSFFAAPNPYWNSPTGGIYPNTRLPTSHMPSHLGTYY
The procedure, abridged:
as §1

The next test has as its target ELF1 (Homo sapiens, UniProt P32519 1-619). The essentials: as §1
The target in a further test is T5, EHF (Homo sapiens, UniProt Q9NZC4 1-300).
T5 sequence: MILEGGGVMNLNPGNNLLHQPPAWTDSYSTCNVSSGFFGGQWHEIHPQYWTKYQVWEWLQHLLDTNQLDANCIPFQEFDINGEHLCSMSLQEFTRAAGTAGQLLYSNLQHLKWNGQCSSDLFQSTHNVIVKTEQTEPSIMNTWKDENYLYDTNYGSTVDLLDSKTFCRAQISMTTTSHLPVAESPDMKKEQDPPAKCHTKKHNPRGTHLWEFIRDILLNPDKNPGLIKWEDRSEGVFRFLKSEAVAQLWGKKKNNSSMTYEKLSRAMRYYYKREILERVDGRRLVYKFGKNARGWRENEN
The essentials:
as §1

Another test has as its target SPI1 (Homo sapiens, UniProt P17947 1-270). The procedure, abridged:
as §1

Another test deals with SPIB (Homo sapiens, UniProt Q01892 1-262). The essentials: as §1
Sequence of SPIB (Q01892 whole entry): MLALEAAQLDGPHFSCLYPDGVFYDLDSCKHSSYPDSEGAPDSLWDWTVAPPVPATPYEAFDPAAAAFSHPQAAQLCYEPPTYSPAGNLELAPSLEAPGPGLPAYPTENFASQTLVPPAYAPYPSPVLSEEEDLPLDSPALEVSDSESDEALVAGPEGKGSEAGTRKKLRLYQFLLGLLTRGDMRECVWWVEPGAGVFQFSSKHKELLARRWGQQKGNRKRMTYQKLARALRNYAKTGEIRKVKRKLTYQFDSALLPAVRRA
The next test addresses T6, ELK3 (Homo sapiens, UniProt P41970 1-407).
T6 sequence: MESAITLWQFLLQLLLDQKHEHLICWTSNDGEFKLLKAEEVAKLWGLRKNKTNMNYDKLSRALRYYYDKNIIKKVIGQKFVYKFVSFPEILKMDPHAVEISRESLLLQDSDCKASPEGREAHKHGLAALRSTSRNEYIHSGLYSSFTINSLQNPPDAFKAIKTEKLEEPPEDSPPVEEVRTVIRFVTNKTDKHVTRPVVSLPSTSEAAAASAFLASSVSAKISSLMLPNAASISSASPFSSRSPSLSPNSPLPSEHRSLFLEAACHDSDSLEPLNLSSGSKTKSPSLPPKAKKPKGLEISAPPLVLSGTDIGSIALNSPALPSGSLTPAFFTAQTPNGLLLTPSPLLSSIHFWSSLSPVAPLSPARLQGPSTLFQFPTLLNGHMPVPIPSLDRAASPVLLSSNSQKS
The procedure, abridged: as §1

Sequence of ELF1 (P32519 whole entry): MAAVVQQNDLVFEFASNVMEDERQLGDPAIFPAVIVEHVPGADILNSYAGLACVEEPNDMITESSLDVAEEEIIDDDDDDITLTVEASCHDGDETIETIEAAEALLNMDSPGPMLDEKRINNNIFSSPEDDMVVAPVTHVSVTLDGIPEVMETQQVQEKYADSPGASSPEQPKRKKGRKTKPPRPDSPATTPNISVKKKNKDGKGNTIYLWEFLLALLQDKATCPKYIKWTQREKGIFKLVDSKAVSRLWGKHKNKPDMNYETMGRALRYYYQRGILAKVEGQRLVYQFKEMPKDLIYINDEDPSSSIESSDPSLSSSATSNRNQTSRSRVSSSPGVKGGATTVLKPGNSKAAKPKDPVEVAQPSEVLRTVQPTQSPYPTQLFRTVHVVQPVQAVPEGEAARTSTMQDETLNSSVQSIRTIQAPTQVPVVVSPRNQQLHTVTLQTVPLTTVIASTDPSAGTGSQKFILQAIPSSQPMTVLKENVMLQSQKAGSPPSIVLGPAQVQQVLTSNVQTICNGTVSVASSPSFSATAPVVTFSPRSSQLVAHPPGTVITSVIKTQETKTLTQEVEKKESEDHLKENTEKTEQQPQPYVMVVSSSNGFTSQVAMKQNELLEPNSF

As for TCGATC, the binding signal was 1.31 fold enrichment (6-mer frequency, TF over GST control) in the test with FLI1; 1.08 fold enrichment (6-mer frequency, TF over GST control) in the test with ELK1; 1.14 fold enrichment (6-mer frequency, TF over GST control) with GABPA; 1.18 fold enrichment (6-mer frequency, TF over GST control) in the test with ERG; 1.27 fold enrichment (6-mer frequency, TF over GST control) with ELF1; 1.16 fold enrichment (6-mer frequency, TF over GST control) with EHF. Also, the binding signal with SPI1 is 1.11 fold enrichment (6-mer frequency, TF over GST control); with SPIB it was 1.25 fold enrichment (6-mer frequency, TF over GST control); with ELK3 it was 1.27 fold enrichment (6-mer frequency, TF over GST control).
As for ATGCGC, the binding signal is 1.15 fold enrichment (6-mer frequency, TF over GST control) in the test with FLI1; 1.18 fold enrichment (6-mer frequency, TF over GST control) with ELK1; 1.18 fold enrichment (6-mer frequency, TF over GST control) with GABPA; 1.18 fold enrichment (6-mer frequency, TF over GST control) with ERG; 1.1 fold enrichment (6-mer frequency, TF over GST control) with ELF1; 1.17 fold enrichment (6-mer frequency, TF over GST control) with EHF. Also, the binding signal with SPI1 is 1.11 fold enrichment (6-mer frequency, TF over GST control); with SPIB, 1.21 fold enrichment (6-mer frequency, TF over GST control); with ELK3, 1.08 fold enrichment (6-mer frequency, TF over GST control).
TCAAAC: the binding signal was 1.17 fold enrichment (6-mer frequency, TF over GST control) in the test with FLI1; 1.25 fold enrichment (6-mer frequency, TF over GST control) in the test with ELK1; 1.26 fold enrichment (6-mer frequency, TF over GST control) with GABPA; 1.26 fold enrichment (6-mer frequency, TF over GST control) with ERG; 1.15 fold enrichment (6-mer frequency, TF over GST control) in the test with ELF1; 1.15 fold enrichment (6-mer frequency, TF over GST control) with EHF. For the same sequence, the binding signal with SPI1 is 1.16 fold enrichment (6-mer frequency, TF over GST control); in the test with SPIB, 1.16 fold enrichment (6-mer frequency, TF over GST control); in the test with ELK3, 1.2 fold enrichment (6-mer frequency, TF over GST control).
As to CTAATT, the binding signal was 1.35 fold enrichment (6-mer frequency, TF over GST control) in the test with FLI1; 1.2 fold enrichment (6-mer frequency, TF over GST control) with ELK1; 1.33 fold enrichment (6-mer frequency, TF over GST control) in the test with GABPA; 1.36 fold enrichment (6-mer frequency, TF over GST control) in the test with ERG; 1.43 fold enrichment (6-mer frequency, TF over GST control) in the test with ELF1; 1.33 fold enrichment (6-mer frequency, TF over GST control) with EHF. For the same sequence, the binding signal is 1.3 fold enrichment (6-mer frequency, TF over GST control) in the test with SPI1; 1.37 fold enrichment (6-mer frequency, TF over GST control) with SPIB; 1.4 fold enrichment (6-mer frequency, TF over GST control) with ELK3.
On to CTATTT, for which the binding signal in the test with FLI1 was 1.7 fold enrichment (6-mer frequency, TF over GST control); with ELK1, 1.67 fold enrichment (6-mer frequency, TF over GST control); with GABPA, 1.74 fold enrichment (6-mer frequency, TF over GST control); with ERG, 1.77 fold enrichment (6-mer frequency, TF over GST control); in the test with ELF1, 1.58 fold enrichment (6-mer frequency, TF over GST control); with EHF it was 1.85 fold enrichment (6-mer frequency, TF over GST control). For the same sequence, the binding signal with SPI1 was 1.76 fold enrichment (6-mer frequency, TF over GST control); with SPIB, 1.81 fold enrichment (6-mer frequency, TF over GST control); with ELK3 it was 1.85 fold enrichment (6-mer frequency, TF over GST control).
With CTTAAT, the binding signal was 1.37 fold enrichment (6-mer frequency, TF over GST control) in the test with FLI1; 1.2 fold enrichment (6-mer frequency, TF over GST control) in the test with ELK1; 1.34 fold enrichment (6-mer frequency, TF over GST control) with GABPA; 1.13 fold enrichment (6-mer frequency, TF over GST control) in the test with ERG; 1.26 fold enrichment (6-mer frequency, TF over GST control) in the test with ELF1; 1.24 fold enrichment (6-mer frequency, TF over GST control) with EHF. Besides, the binding signal in the test with SPI1 is 1.31 fold enrichment (6-mer frequency, TF over GST control); in the test with SPIB, 1.3 fold enrichment (6-mer frequency, TF over GST control); with ELK3, 1.47 fold enrichment (6-mer frequency, TF over GST control).
In the case of CGCCCT, the binding signal in the test with FLI1 was 1.44 fold enrichment (6-mer frequency, TF over GST control); in the test with ELK1, 1.36 fold enrichment (6-mer frequency, TF over GST control); with GABPA it was 1.37 fold enrichment (6-mer frequency, TF over GST control); with ERG, 1.31 fold enrichment (6-mer frequency, TF over GST control); in the test with ELF1, 1.43 fold enrichment (6-mer frequency, TF over GST control); in the test with EHF, 1.35 fold enrichment (6-mer frequency, TF over GST control). For the same sequence, the binding signal with SPI1 was 1.24 fold enrichment (6-mer frequency, TF over GST control); with SPIB, 1.36 fold enrichment (6-mer frequency, TF over GST control); with ELK3 it was 1.5 fold enrichment (6-mer frequency, TF over GST control).

The record behind these values is paper PMC7862700, “An all-to-all approach to the identification of sequence-specific readers for epigenetic DNA modifications on cytosine”.
